# The whole screen tested about 190,000 compounds, of which about 810 (0.43%) were called active. For the sample, actives were picked, then their nearest neighbours and some compounds at random. Values without a mark were called inactive. Rule as the data show it: active = inhibition above about 50%; inactive = the rest.
# Target: Mannose-6-phosphate isomerase (Homo sapiens) (UniProt P34949)
# Test: inhibitors of human PMI, primary screen, biochemical, fluorescence intensity, coupled assay (AID 1209);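 also: plate controls were DMSO vehicle for no effect and wells lacking substrate for full effect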
# Details: purified PMI enzyme, at 20 µM, active compounds read high
# Sequence of Mannose-6-phosphate isomerase (Homo sapiens) (P34949 whole entry, looked up): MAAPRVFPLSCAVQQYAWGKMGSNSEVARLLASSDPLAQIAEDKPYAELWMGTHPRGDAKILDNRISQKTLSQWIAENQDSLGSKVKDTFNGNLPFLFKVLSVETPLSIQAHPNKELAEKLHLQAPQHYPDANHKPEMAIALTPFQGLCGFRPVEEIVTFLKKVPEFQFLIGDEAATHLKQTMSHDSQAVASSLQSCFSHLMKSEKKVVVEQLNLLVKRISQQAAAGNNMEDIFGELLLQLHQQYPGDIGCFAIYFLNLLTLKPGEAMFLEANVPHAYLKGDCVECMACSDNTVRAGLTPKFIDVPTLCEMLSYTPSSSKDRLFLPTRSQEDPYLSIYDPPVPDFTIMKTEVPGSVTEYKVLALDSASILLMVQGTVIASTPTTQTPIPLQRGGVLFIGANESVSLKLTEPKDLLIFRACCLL
row,Compound,inhibition
1,CN=C(c1ccc(C)cc1)n1c(=S)nc(-c2ccc(C)cc2)n(C)c1=S,37.7%
2,Nc1cc2nn(-c3ccccc3)nc2cc1Cl,69.4% (active)
3,COc1ccccc1OCc1nc(-c2cccc([N+](=O)[O-])c2)no1,2.9%
4,COCC(C)N1C(=O)Cc2c1nc(N)c1c(N)nc(N3CCN(c4ccccc4F)CC3)c(C#N)c21 (stereo not given),66.7% (active)
5,Cn1c(NC(=O)Cc2cccc3ccccc23)cc(=O)n(C)c1=O,7.2%
6,CCC(C)C1=CC(=Nc2c(C)n(C)n(-c3ccccc3)c2=O)C=C(C(C)CC)C1=O (stereo not given),52.2% (active)
7,CN1c2ccccc2N(C)C1(C)c1ccccc1,26.1%
8,CNc1nc2[nH]c(=O)c3c(c2s1)OC(N)=C(C#N)C3c1ccccc1 (stereo not given),43.5%
9,CN1CCc2cc3c(c4c2[C@H]1[C@H](O)c1ccccc1-4)OCO3,15.6%
10,COc1ccccc1NC(=O)c1ccc(NS(=O)(=O)c2ccc(F)c(F)c2F)cc1,-19.3%
11,O=c1cc2[nH]c3ccccc3c(=O)n2nc1-c1ccccc1,63.9% (active)
12,Cc1ccc2c(c1)cc(CN(Cc1ccco1)S(=O)(=O)c1ccccc1)c1nnnn12,72.3% (active)
13,O=C(CSc1nc2cc(Cl)ccc2s1)Nc1cccc(S(=O)(=O)N2CCOCC2)c1,15.2%
14,C/C(=N\O)C(=O)C(CN1CCCCC1)CN1CCCCC1,52.4% (active)
15,CC1=CC(=Nc2c(C)n(C)n(-c3ccccc3)c2=O)C=C(C)C1=O,83.8% (active)
16,CC[n+]1ccc(/C=C2\Sc3ccccc3N2CCCS(=O)(=O)[O-])c2ccccc21,8.2%
17,O=[N+]([O-])c1nn(-c2ccccc2)n(O)c1=NCCc1ccccc1,-5.6%
18,COc1ccc(F)cc1C(=O)C1CCCN(Cc2ccc(Oc3ncccn3)cc2)C1 (stereo not given),-3.3%
19,c1ccc2c(c1)nc(N1CCN(C3CCCCC3)CC1)c1nnnn12,4.7%
20,CCCCCNC(=O)c1ccc2c(=O)n(CCOC)c(=O)[nH]c2c1,-5.7%

row,Compound,inhibition
1,CCOC(=O)N1CCC(NC(=O)CCC(=O)N2CC(C)Oc3ccc(Cl)cc32)CC1 (stereo not given),19.2%
2,Cc1cccc(C(=O)NC2CC3CCCC(C2)N3S(=O)(=O)c2ccccc2)c1 (stereo not given),12.2%
3,N#C/C(C(=O)N1CCCCC1)=C1/N=C(N)c2ccccc21,-1.3%
4,Cc1ccccc1NC(=O)C(NS(=O)(=O)c1ccc2c(c1)c(=O)n(C)c(=O)n2C)c1ccccc1 (stereo not given),-1.4%
5,O=C(CCc1nnc(COc2ccccc2)o1)NCc1ccc(Cl)s1,5.4%
6,O=S(=O)(NCCN1CCOCC1)c1ccc(Cl)s1,-5.3%
7,Cc1cc2n(n1)SC(Nc1ccc(F)cc1)N2 (stereo not given),64.5% (active)
8,CCc1ccc(NC(=S)Nc2cccc3cnccc23)cc1,40.2%
9,CC1CCCN(C(=S)SCC(=O)O)C1 (stereo not given),0.8%
10,CN(Cc1cccnc1)C(=O)CNC(=O)c1ccc(Cl)cc1Cl,-2.4%
11,CCOC(=O)c1ccc(NC(=O)CCC2COc3ccccc3O2)cc1 (stereo not given),14.5%
12,O=C(Nc1ccc([N+](=O)[O-])cc1)Nc1ccc(N2CCOCC2)c2nonc12,34.2%
13,COc1ccc(-c2csc(Nc3ccc(S(=O)(=O)Nc4cc(C)on4)cc3)n2)cc1C,18.4%
14,O=C(CN1C(=O)COc2ccccc21)NCCCN1CCN(Cc2ccccc2)CC1,4.6%
15,Cc1ccc(CNC(=O)CCCCn2c(=O)[nH]c3ccsc3c2=O)cc1,-4.3%
16,C(=N\N1CCN(Cc2ccccc2)CC1)/c1cccnc1,9.3%
17,Cc1cc([N+](=O)[O-])cnc1Sc1nccn1C,-29.4%
18,Cc1ccc2nc(SCC(=O)N3CCOCC3)[nH]c2c1,-2.9%
19,CC(NC(=O)NC12CC3CC(CC(C3)C1)C2)c1ccc2c(c1)OCO2 (stereo not given),-7.3%
20,CN1Cc2sc(N)c(C#N)c2CC1(C)C,-8.4%

# Reference: PubChem BioAssay AID1209 (Sanford-Burnham Center for Chemical Genomics, 2008)
